According to PubChem BioAssay (NCATS):
“And” between values parts separate entries of the source, which are not always exact repeats. Equal entries are not always repeated. Records with an inconclusive call do not appear. The source made the active and inactive calls. Calls follow the shape of the dose curve; as a rule, active = well fitted curve in the direction sought with a large enough effect; inconclusive = small, poorly fitted or top-dose-only effect, or another doubt; inactive = no such curve, though single readings can be large; an effect the other way counts as inactive or inconclusive.

What was measured:
[1] = test system: HaCat; assay: Cytotoxic Profiling of Annotated Libraries Using Quantitative High-Throughput Screening (AID 1296008); details: Five cell lines viability, CellTiter-Glo ATP luminescence, 48-72 h; max response: hits give low values; also: nearly all actives have a fitted effect of over 60% in size
Outline: (§1)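 Cytotoxicity was measured as CellTiter-Glo ATP luminescence, read after 10 min at room temperature. Compound treatment of the cells lasted 48 or 72 hr at 37 degrees Celsius in a qHTS format.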

[2] = test system: KB-3-1; assay: as above; details: Five cell lines viability, CellTiter-Glo ATP luminescence, 48-72 h; max response: hits give low values
Outline: as §1

[3] = test system: NIH3T3; assay: as above; details: Five cell lines viability, CellTiter-Glo ATP luminescence, 48-72 h; max response: hits give low values
Outline: as §1

[4] = test system: CRL-7250; assay: qHTS assay to identify novel small-molecules to repurpose for Merkel cell carcinoma treatment (AID 1296009); details: MCC and control cell lines, CellTiter-Glo viability, 72 h; at 44.8 µM (top of the series) unless noted; also: nearly all actives have a fitted effect of over 60% in size
Outline: (§2)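 Cell viability measured by CellTiter-Glo following 72 hr compound treatment at 37 degree celsius, with NPC and MIPE libraries tested in 8- and 11-point concentration series.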

[5] = test system: HACAT; assay: as above; details: MCC and control cell lines, CellTiter-Glo viability, 72 h; at 44.8 µM (top of the series) unless noted
Outline: as §2

[6] = test system: HEK293T; assay: as above; details: MCC and control cell lines, CellTiter-Glo viability, 72 h; at 44.8 µM (top of the series) unless noted
Outline: as §2

[7] = test system: MCC-13; assay: as above; details: MCC and control cell lines, CellTiter-Glo viability, 72 h; series mostly up to 46 µM
Outline: as §2

[8] = test system: MCC-26; assay: as above; details: MCC and control cell lines, CellTiter-Glo viability, 72 h; series mostly up to 46 µM
Outline: as §2

[9] = test system: MKL-1; assay: as above; details: MCC and control cell lines, CellTiter-Glo viability, 72 h; series mostly up to 46 µM
Outline: as §2

[10] = test system: MKL-2; assay: as above; details: MCC and control cell lines, CellTiter-Glo viability, 72 h; series mostly up to 46 µM
Outline: as §2

[11] = test system: UISO; assay: as above; details: MCC and control cell lines, CellTiter-Glo viability, 72 h; series mostly up to 46 µM
Outline: as §2

[12] = test system: WaGa; assay: as above; details: MCC and control cell lines, CellTiter-Glo viability, 72 h; series mostly up to 46 µM
Outline: as §2

[13] = test system: C33A; assay: Primary qHTS to identify gynecologic anti-cancer compounds using libraries of approved drugs and bioactive compounds (AID 1345084); details: Gynecologic cancer cell panel viability, ATPlite luminescence, 48 h; series mostly up to 57.5 µM; also: nearly all actives have a fitted effect of over 55% in size
Outline: (§3)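 Five-concentration response, 48 h; readout is ATP-driven luciferase luminescence.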

[14] = test system: CAOV3; assay: as above; details: Gynecologic cancer cell panel viability, ATPlite luminescence, 48 h; series mostly up to 57.5 µM
Outline: as §3

[15] = test system: CASKI; assay: as above; details: Gynecologic cancer cell panel viability, ATPlite luminescence, 48 h; series mostly up to 57.5 µM
Outline: as §3

[16] = test system: Es-2; assay: as above; details: Gynecologic cancer cell panel viability, ATPlite luminescence, 48 h; series mostly up to 57.5 µM
Outline: as §3

[17] = test system: HeLa; assay: as above; details: Gynecologic cancer cell panel viability, ATPlite luminescence, 48 h; series mostly up to 57.5 µM
Outline: as §3

[18] = test system: JEG-3; assay: as above; details: Gynecologic cancer cell panel viability, ATPlite luminescence, 48 h; series mostly up to 57.5 µM
Outline: as §3

[19] = test system: NIH3T3; assay: qHTS assay to identify novel small-molecules to repurpose for Merkel cell carcinoma treatment (AID 1296009); details: MCC and control cell lines, CellTiter-Glo viability, 72 h; at 44.8 µM (top of the series) unless noted; also: nearly all actives have a fitted effect of over 60% in size
Outline: as §2

[20] = test system: Hek293T; assay: Primary qHTS to identify gynecologic anti-cancer compounds using libraries of approved drugs and bioactive compounds (AID 1345084); details: Gynecologic cancer cell panel viability, ATPlite luminescence, 48 h, control line for the selectivity index; series mostly up to 57.5 µM; also: nearly all actives have a fitted effect of over 55% in size
Outline: as §3
% is scaled to controls: 0 for no effect and ±100 for the full control effect.

O=C(O)C(Cl)Cl
inactive: outcome [1] | max response [2] -7.1% and -3.84% | max response [3] -3.68% | outcome [4] | outcome [5] | outcome [6] | Potency [7] | Potency [8] | Potency [9] | Potency [10] | Potency [11] | Potency [12] | Potency [13] | Potency [14] | Potency [15] | Potency [16] | Potency [17] | Potency [18]

O=S(=O)(F)Cc1ccccc1
inactive: max response [1] -8.02% | max response [2] 3.23% | max response [3] 3.32% | outcome [4] | outcome [6] | Potency [7] | Potency [8] | Potency [9] | Potency [10] | Potency [11] | Potency [12]

CC(C)(C)[C@]1(O)C[C@@H]2OC(=O)C[C@@]23C(=O)O[C@@H]2OC(=O)[C@H](O)C213 (some centres not stated)
inactive: outcome [1] | outcome [2] | outcome [3] | outcome [5] | outcome [6] | Potency [7] | Potency [8] | Potency [9] | Potency [10] | outcome [19] | Potency [11] | Potency [12]

CCN(CC)C(=O)c1ccc(C2=CC3(CCNCC3)Oc3cccc(O)c32)cc1
inactive: max response [1] -0.307% | outcome [1] | max response [2] 5.76% and 9.58% | max response [3] 0.128% | outcome [3] | outcome [5] | Potency [7] | Potency [8] | Potency [9] | Potency [10] | outcome [19] | Potency [11] | Potency [12] | Potency [13] | Potency [14] | Potency [15] | Potency [16] | Potency [17] | Potency [20] | Potency [18]

COC(=O)[C@@H](N)CCCN=C(N)N[N+](=O)[O-]
inactive: max response [1] -4.22% | max response [2] 9.25% | max response [3] 1.58% | outcome [4] | Potency [7] | Potency [8] | Potency [9] | Potency [10] | Potency [11] | Potency [12]

Clc1ccccc1C(c1ccccc1)(c1ccccc1)n1cccn1
inactive: max response [1] -3.22% | max response [2] 9.15% | outcome [3] | outcome [4] | Potency [7] | Potency [8] | Potency [9] | Potency [10] | outcome [19] | Potency [11] | Potency [12]

CCc1c(C(=O)C(N)=O)c2c(OCC(=O)O)cccc2n1Cc1ccccc1
inactive: max response [1] -1.12% and -1.77% | max response [2] 9.54% | outcome [2] | max response [3] -3.2% | outcome [3] | Potency [7] | Potency [8] | Potency [9] | Potency [10] | outcome [19] | Potency [11] | Potency [12] | Potency [13] | Potency [14] | Potency [15] | Potency [16] | Potency [17] | Potency [20] | Potency [18]

C[N+](C)(C)CC(=O)O
inactive: max response [1] 3.56% | max response [2] -11.7% and 3.15%

O=C(Oc1ccc([N+](=O)[O-])cc1)N1CCN(Cc2cccc(Oc3ccccc3)c2)CC1
inactive: max response [1] 0.717% and -5.04% | max response [2] -6.21% and -13.5% | max response [3] 0.403% | outcome [3] | Potency [7] | Potency [8] | Potency [9] | Potency [10] | outcome [19] | Potency [11] | Potency [12] | Potency [13] | Potency [14] | Potency [15] | Potency [16] | Potency [17] | Potency [20] | Potency [18]

CC(=O)OCC1=C(C(=O)O)N2C(=O)[C@@H](N)[C@@H]2SC1
inactive: max response [1] -5.82% | max response [2] 0.594% | max response [3] -7.48% | outcome [4] | Potency [7] | Potency [8] | Potency [9] | Potency [10] | Potency [11] | Potency [12]

CC(=O)N(C)c1cccc(-c2ccnc3c(C(=O)c4cccs4)cnn23)c1
inactive: max response [1] 3.39% | outcome [1] | max response [2] -3.54% | outcome [2] | max response [3] -0.872% and 2.98% | outcome [4] | outcome [5] | Potency [7] | Potency [8] | Potency [9] | Potency [10] | Potency [11] | Potency [12] | Potency [13] | Potency [14] | Potency [15] | Potency [16] | Potency [17] | Potency [20] | Potency [18]

COC(C)(C)CCCC(C)C/C=C/C(C)=C/C(=O)OC(C)C (configuration not stated)
inactive: outcome [1] | max response [2] 3.28% | outcome [3] | outcome [5] | Potency [7] | Potency [8] | Potency [9] | Potency [10] | outcome [19] | Potency [11] | Potency [12] | Potency [13] | Potency [14] | Potency [15] | Potency [16] | Potency [17] | Potency [20] | Potency [18]

CN[C@@H](C)[C@H](O)c1ccccc1
inactive: max response [1] 1.69% | max response [2] -0.943% | max response [3] -5.73% | outcome [6] | Potency [7] | Potency [8] | Potency [9] | Potency [10] | Potency [11] | Potency [12] | Potency [13] | Potency [14] | Potency [15] | Potency [16] | Potency [17] | Potency [20] | Potency [18]

C[C@]12CC[C@H]3[C@@H](CCC4=CC(=O)CC[C@@]43C)[C@H]1CC[C@H]2OC(=O)CCC1CCCC1
inactive: max response [1] 4.09% | max response [2] 9.03% | max response [3] 3.21% | outcome [6] | Potency [7] | Potency [8] | Potency [9] | Potency [10] | Potency [11] | Potency [12]

CCCCCCCCCC(CC)c1ccc(S(=O)(=O)O)cc1 (configuration not stated)
inactive: outcome [1] | max response [2] -1.21% and -21.2% | max response [3] -1.31% | outcome [5] inactive [at 92 µM] | Potency [7] | Potency [8] | Potency [9] | Potency [10] | Potency [11] | Potency [12] | Potency [13] | Potency [14] | Potency [15] | Potency [17] | Potency [20] | Potency [18]
